For 13 compounds, Potency and activity change, negative = inhibition results are on record in PubChem BioAssay (NCATS).

The nature of assay [1]: Primary qHTS for Huh7 cytotoxicity: counterscreen for inhibitors of MERS-S pseudotyped particle cell entry (AID 1479147). The conditions noted are these: outcome: dose series up to 57.1 µM unless noted. In general terms: Quantitative high-throughput screening tests each substance at several concentrations.
Assay [2] can be described thus: Primary qHTS for inhibitors of MERS-S pseudo-typed particle cell entry (AID 1479149). Further: nearly all actives have a fitted effect of over 60% in size. On activity change, negative = inhibition: on the % scale 0 is the no-effect control and ±100 the full control effect. The conditions noted are these: outcome: dose series up to 57.1 µM unless noted.
Assay [3] can be described thus: Primary qHTS for Vero E6 cytotoxicity: counterscreen for inhibitors of SARS-S pseudo-typed particle cell entry (AID 1479150). The conditions noted are these: outcome: dose series up to 57.1 µM unless noted.
Assay [4] can be described thus: Cytotoxicity counterscreen for inhibitors of SARS-CoV-2 cell entry (AID 1645845). Further: nearly all actives have a fitted effect of over 50% in size. The conditions noted are these: outcome: dose series up to 57.1 µM unless noted. The method in brief:
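48 h compound treatment (after 1 h preincubation), HEK293-ACE2 cells, 37 C/5% CO2; ATP luminescence endpoint; normalized to cell wells and media blanks.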
On the technique in general: The purpose of a counterscreen is to sort out artefacts and off-target activity.

Assay [5] can be described thus: Primary qHTS to identify inhibitors of SARS-CoV-2 cell entry (AID 1645846). Further: nearly all actives have a fitted effect of over 45% in size. Further: potency means the concentration at half of the fitted maximal effect. The conditions noted are these: SARS-CoV-2 pseudovirus cell entry assay, luminescence; activity change, negative = inhibition: at 57.1 µM (top of the series) unless noted. The procedure, abridged:
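HEK293-ACE2 (Expi293F, stable hACE2), 1500 cells/well, o/n 37C; cpd 23 nL pin, 1 h; MLV-PP w/ SARS-CoV-2-S (Wuhan-Hu-1, Δ19 C-term); 48 h 37C; Bright-Glo luminescence; normalized vs S-PP and bald PP.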

In assay [6] the target is Glutathione peroxidase 1 (Homo sapiens) (UniProt P07203). Put plainly: Primary qHTS Assay for Inhibitors of Recombinant Selenoprotein Glutathione Peroxidase 1 (GPX1) (AID 1845191; active means well fitted curve in the direction sought with a large enough effect; an effect the other way counts as inactive or inconclusive; further: nearly all actives have a fitted effect of over 65% in size). The method in brief:
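10 nM GPX1 + cpd, 30 min RT; start w/ 1 mM GSH, 0.5 mM cumene hydroperoxide, 0.5 mM NADPH, 100 nM GR, 0.01% BSA; buffer 50 mM Tris-HCl pH 7.5, 2 mM EDTA, 150 mM NaCl; Fl 340/450, 0 & 15 min.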

Assay [7] concerns the target Phospholipid hydroperoxide glutathione peroxidase GPX4 (Homo sapiens) (UniProt P36969). Put plainly: Primary qHTS Assay for Inhibitors of Recombinant Selenoprotein Glutathione Peroxidase 4 (GPX4) (AID 1845192; active means well fitted curve in the direction sought with a large enough effect; an effect the other way counts as inactive or inconclusive; further: nearly all actives have a fitted effect of over 65% in size; on activity change, negative = inhibition: on the % scale 0 is the no-effect control and ±100 the full control effect). The method in brief: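 NADPH consumption, followed by fluorescence at 340/450 nm between 0 and 15 min, reports GPX4 activity via coupled glutathione reductase (100 nM). Enzyme 200 nM was pre-exposed to compound 30 min; 0.5 mM cumene hydroperoxide and 1 mM GSH served as substrates.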

Assay [8] is described as follows: Confirmatory qHTS for VERO E6 Cytotoxicity Assay: Counterscreen for SARS-CoV-2 CPE Assay (AID 1508605). Further: on the % scale 0 is the no-effect control and ±100 the full control effect; nearly all actives have a fitted effect of over 60% in size.
Assay [9] can be described thus: Confirmatory qHTS for activators (rescue) of SARS-CoV-2 Cytopathic Effect (CPE) (AID 1508606). Further: potency means the concentration at half of the fitted maximal effect; nearly all actives have a fitted effect of over 70% in size.
Assay [10] can be described thus: Confirmatory qHTS to identify inhibitors of SARS-CoV-2 cell entry (AID 1645844). Further: potency means the concentration at half of the fitted maximal effect; nearly all actives have a fitted effect of over 45% in size. The method in brief: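 Luminescence from a luciferase reporter, read 48 hr after pseudotyped-particle addition, gives entry signal, normalised to spike-bearing PP wells and bald PP lacking fusion protein wells. Cells are Expi293F stably expressing human ACE2, compound-pretreated 1 hr.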

Assay [11] is described as follows: qHTS Assay for Identifying Gametocytocidal Compounds (AID 743244; active means well fitted curve in the direction sought with a large enough effect; an effect the other way counts as inactive or inconclusive; further: potency means the concentration at half of the fitted maximal effect). The note with it: P. falciparum 3D7 stage III-V gametocytes, alamarBlue, 72 h. The method in brief: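 Late gametocytes (III–V), P. falciparum 3D7; 72 h drug, then 24 h alamarBlue; resazurin reduction read by fluorescence.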

Records with an inconclusive call do not appear. Active and inactive are the calls of the source. Unless noted, the call rests on the fitted dose curve.

Phospholipid hydroperoxide glutathione peroxidase GPX4 (Homo sapiens), sequence (P36969 whole entry, looked up): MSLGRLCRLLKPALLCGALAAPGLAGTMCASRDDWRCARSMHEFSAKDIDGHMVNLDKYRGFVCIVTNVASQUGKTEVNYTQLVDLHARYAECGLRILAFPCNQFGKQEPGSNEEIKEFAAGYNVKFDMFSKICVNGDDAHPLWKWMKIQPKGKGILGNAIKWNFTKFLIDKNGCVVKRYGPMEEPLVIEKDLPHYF
Glutathione peroxidase 1 (Homo sapiens), sequence (P07203 whole entry, looked up): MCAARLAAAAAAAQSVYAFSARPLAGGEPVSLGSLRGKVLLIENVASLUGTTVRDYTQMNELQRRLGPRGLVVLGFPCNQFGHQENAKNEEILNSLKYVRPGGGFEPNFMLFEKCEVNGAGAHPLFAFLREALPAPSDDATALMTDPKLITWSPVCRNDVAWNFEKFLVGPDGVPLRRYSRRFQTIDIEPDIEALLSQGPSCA

For the compound `CNc1ncc(-c2ccc3c(=O)c(C(=O)O)cn(C4CC4)c3c2C)cc1C`, the Potency result in assay [1], in [2], in assay [3] and in [4] was “inactive” each time. Besides, the activity change, negative = inhibition in [5] was -15.2% [at 19 µM].

As for `Cc1cc(C2=NOC(c3cc(Cl)cc(Cl)c3)(C(F)(F)F)C2)ccc1C(=O)NCC(=O)NCC(F)(F)F` (stereo unspecified), the Potency result in assay [1], in assay [2], in assay [3], in assay [4] and in assay [6] was “inactive” each time.

Consider `CO[C@@H]1C[C@H](O[C@H]2[C@H](C)[C@H](O[C@@H]3O[C@@H](C)C[C@@H](N(C)C)[C@H]3OC(C)=O)[C@H](C)C[C@]3(CO3)C(=O)[C@H](C)[C@H](OC(C)=O)[C@H](C)[C@H](C)OC(=O)[C@@H]2C)O[C@H](C)[C@H]1OC(C)=O`, for which the Potency result in assay [1], in [2], in [3] and in assay [4] was “inactive” throughout. For the same compound, in assay [5], the activity change, negative = inhibition is -34.5%.

For the compound `Cc1ccc(S(=O)(=O)O)cc1`, the Potency entry in assay [1], in assay [2], in assay [3] and in [4] was “inactive” in each case. Further, in assay [5], the activity change, negative = inhibition was -13.7%.

Regarding `CCCCCCCCCCC(=O)O[C@H]1CC[C@H]2[C@@H]3CCC4=CC(=O)CC[C@]4(C)[C@H]3CC[C@]12C`, the Potency result in assay [1], in assay [2], in [3], in [4], in assay [5] and in assay [6] was “inactive” each time. The Potency result in [7] is “inactive”.

Turning to `CN(C)CCC=C1c2ccccc2C(C)(C)c2ccccc21`, the Potency result in assay [1], in [3], in assay [8] and in assay [4] was “inactive” throughout. Further, the Potency in assay [9] is 10 µM (active).

Turning to `Cc1cc(C#N)cc(C)c1Oc1nc(Nc2ccc(C#N)cc2)nc(N)c1Br`, the Potency result in assay [1] and in assay [3] was “inactive” in each case.

On to `C=C[C@H]1CN2CC[C@H]1C[C@@H]2[C@@H](OC(=O)OCC)c1ccnc2ccc(OC)cc12`, for which the Potency result in [1], in assay [2], in assay [3], in [4], in [6] and in assay [7] was “inactive” in each case.

Take `CC(CN(C)C)CN1c2ccccc2Sc2ccc(C(F)(F)F)cc21` (stereo unspecified): the Potency entry in assay [1], in assay [3], in assay [8] and in [4] was “inactive” throughout. For the same compound, the Potency in assay [10] was 15.2 µM (active); in assay [5] it was 12.6 µM (active).

As to `C[N+]1(CC2CC2)CC[C@]23c4c5ccc(O)c4O[C@H]2C(=O)CC[C@@]3(O)[C@H]1C5` (stereo partly specified), the Potency result in assay [1], in assay [2], in assay [3], in [4], in assay [6] and in [7] was “inactive” throughout.

`C#C[C@]1(O)CC[C@H]2[C@@H]3CCC4=CC(=O)CC[C@@H]4[C@H]3C(=C)C[C@@]21CC`: the Potency in [11] was 7.43 µM (active). The Potency result in [1], in [2], in [3] and in assay [4] was “inactive” each time.

On to `CCOC(=O)N[C@@H]1CC[C@@H]2[C@@H](C1)C[C@H]1C(=O)O[C@H](C)C1[C@H]2/C=C/c1ccc(-c2cccc(F)c2)cn1` (stereo partly specified), for which the Potency entry in assay [1], in assay [3], in assay [8] and in assay [4] was “inactive” in each case. For the same compound, the Potency in assay [10] was 7.64 µM (active).

With `CC(C)C[C@H]1C(=O)O[C@H](Cc2ccc(N3CCOCC3)cc2)C(=O)N(C)[C@@H](CC(C)C)C(=O)O[C@H](C)C(=O)N(C)[C@@H](CC(C)C)C(=O)O[C@H](Cc2ccc(N3CCOCC3)cc2)C(=O)N(C)[C@@H](CC(C)C)C(=O)O[C@H](C)C(=O)N1C`, the Potency result in [1], in assay [3], in [8] and in assay [4] was “inactive” in each case.
